Source: ChEMBL document CHEMBL1961873, “Compounds: GSK PKIS; Assays: Nanosyn kinase panel” (2012)

How the values were obtained:
[1] = target: MAP/microtubule affinity-regulating kinase 3 (Homo sapiens) (UniProt P27448); settings: at 1 µM;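 also: reported values are averaged percent inhibition of MARK3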
[2] = target: T1, MAP/microtubule affinity-regulating kinase 4 (Homo sapiens) (UniProt Q96L34); settings: at 0.1 µM
T1 sequence (whole entry): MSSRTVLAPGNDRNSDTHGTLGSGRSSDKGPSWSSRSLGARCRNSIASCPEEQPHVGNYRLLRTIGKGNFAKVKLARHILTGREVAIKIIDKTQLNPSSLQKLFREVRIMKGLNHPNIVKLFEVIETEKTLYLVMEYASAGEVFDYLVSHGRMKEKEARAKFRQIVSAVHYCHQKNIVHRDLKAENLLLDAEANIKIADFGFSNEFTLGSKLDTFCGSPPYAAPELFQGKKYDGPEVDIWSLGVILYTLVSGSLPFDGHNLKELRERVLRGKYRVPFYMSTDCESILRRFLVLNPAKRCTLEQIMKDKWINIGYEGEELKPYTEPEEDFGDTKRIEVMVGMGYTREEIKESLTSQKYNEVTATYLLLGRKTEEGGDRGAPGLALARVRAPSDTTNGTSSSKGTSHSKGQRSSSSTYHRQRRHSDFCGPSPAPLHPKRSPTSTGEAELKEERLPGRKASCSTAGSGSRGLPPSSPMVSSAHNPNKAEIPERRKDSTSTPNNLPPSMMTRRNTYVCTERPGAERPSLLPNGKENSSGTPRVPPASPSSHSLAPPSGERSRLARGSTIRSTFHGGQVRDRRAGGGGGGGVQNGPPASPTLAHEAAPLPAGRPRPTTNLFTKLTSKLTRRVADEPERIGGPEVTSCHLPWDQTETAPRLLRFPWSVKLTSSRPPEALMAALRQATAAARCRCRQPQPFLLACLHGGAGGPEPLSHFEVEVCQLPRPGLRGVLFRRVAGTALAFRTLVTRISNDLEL

[3] = target: T1, MAP/microtubule affinity-regulating kinase 4 (Homo sapiens); settings: at 1 µM
[4] = target: Maternal embryonic leucine zipper kinase (Homo sapiens) (UniProt Q14680); settings: at 0.1 µM
[5] = target: Maternal embryonic leucine zipper kinase (Homo sapiens) (UniProt Q14680); settings: at 1 µM
[6] = target: MAP kinase-interacting serine/threonine-protein kinase 1 (Homo sapiens) (UniProt Q9BUB5); settings: at 0.1 µM
[7] = target: MAP kinase-interacting serine/threonine-protein kinase 1 (Homo sapiens) (UniProt Q9BUB5); settings: at 1 µM
[8] = target: MAP kinase-interacting serine/threonine-protein kinase 2 (Homo sapiens) (UniProt Q9HBH9); settings: at 0.1 µM
[9] = target: MAP kinase-interacting serine/threonine-protein kinase 2 (Homo sapiens) (UniProt Q9HBH9); settings: at 1 µM
[10] = target: Serine/threonine-protein kinase MARK2 (Homo sapiens) (UniProt Q7KZI7); settings: at 0.1 µM
[11] = target: Serine/threonine-protein kinase MARK2 (Homo sapiens) (UniProt Q7KZI7); settings: at 1 µM
[12] = target: PAS domain-containing serine/threonine-protein kinase (Homo sapiens) (UniProt Q96RG2); settings: at 0.1 µM
[13] = target: PAS domain-containing serine/threonine-protein kinase (Homo sapiens) (UniProt Q96RG2); settings: at 1 µM
[14] = target: Phosphorylase b kinase gamma catalytic chain, skeletal muscle/heart isoform (Homo sapiens) (UniProt Q16816); settings: at 0.1 µM
[15] = target: Phosphorylase b kinase gamma catalytic chain, skeletal muscle/heart isoform (Homo sapiens) (UniProt Q16816); settings: at 1 µM
[16] = target: T2, Phosphorylase b kinase gamma catalytic chain, liver/testis isoform (Homo sapiens) (UniProt P15735); settings: at 0.1 µM
T2 sequence (whole entry): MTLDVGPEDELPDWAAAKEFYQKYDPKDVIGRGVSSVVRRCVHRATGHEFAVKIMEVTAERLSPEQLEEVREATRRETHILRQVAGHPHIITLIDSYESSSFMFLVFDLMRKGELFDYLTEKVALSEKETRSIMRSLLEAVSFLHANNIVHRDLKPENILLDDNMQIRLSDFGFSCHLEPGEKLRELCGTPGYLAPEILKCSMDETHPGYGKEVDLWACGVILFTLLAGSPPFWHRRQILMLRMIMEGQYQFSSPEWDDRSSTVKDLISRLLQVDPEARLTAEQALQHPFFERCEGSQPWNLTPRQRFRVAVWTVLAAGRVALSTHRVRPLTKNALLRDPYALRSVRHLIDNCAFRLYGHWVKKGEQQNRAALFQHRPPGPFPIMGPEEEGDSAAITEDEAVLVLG

[17] = target: T2, Phosphorylase b kinase gamma catalytic chain, liver/testis isoform (Homo sapiens); settings: at 1 µM
[18] = target: Serine/threonine-protein kinase pim-1 (Homo sapiens) (UniProt P11309); settings: at 0.1 µM
[19] = target: Serine/threonine-protein kinase pim-1 (Homo sapiens) (UniProt P11309); settings: at 1 µM
[20] = target: Serine/threonine-protein kinase pim-2 (Homo sapiens) (UniProt Q9P1W9); settings: at 0.1 µM;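 also: reported value is the mean percent inhibition of PIM2, measured in the GSK PKIS kinase inhibitor set screen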
Sequence of Serine/threonine-protein kinase pim-2 (Homo sapiens) (Q9P1W9 whole entry, looked up): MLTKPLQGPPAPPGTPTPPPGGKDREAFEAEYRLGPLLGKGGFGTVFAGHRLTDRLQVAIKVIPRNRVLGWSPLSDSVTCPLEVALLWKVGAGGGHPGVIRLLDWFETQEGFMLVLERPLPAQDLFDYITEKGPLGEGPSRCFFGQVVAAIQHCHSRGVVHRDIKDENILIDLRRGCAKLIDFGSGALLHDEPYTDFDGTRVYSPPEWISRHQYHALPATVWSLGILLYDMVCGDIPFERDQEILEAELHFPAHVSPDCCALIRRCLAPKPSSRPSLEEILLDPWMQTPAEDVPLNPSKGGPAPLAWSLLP

Sequence of Serine/threonine-protein kinase MARK2 (Homo sapiens) (Q7KZI7 whole entry, the tested form may be a part): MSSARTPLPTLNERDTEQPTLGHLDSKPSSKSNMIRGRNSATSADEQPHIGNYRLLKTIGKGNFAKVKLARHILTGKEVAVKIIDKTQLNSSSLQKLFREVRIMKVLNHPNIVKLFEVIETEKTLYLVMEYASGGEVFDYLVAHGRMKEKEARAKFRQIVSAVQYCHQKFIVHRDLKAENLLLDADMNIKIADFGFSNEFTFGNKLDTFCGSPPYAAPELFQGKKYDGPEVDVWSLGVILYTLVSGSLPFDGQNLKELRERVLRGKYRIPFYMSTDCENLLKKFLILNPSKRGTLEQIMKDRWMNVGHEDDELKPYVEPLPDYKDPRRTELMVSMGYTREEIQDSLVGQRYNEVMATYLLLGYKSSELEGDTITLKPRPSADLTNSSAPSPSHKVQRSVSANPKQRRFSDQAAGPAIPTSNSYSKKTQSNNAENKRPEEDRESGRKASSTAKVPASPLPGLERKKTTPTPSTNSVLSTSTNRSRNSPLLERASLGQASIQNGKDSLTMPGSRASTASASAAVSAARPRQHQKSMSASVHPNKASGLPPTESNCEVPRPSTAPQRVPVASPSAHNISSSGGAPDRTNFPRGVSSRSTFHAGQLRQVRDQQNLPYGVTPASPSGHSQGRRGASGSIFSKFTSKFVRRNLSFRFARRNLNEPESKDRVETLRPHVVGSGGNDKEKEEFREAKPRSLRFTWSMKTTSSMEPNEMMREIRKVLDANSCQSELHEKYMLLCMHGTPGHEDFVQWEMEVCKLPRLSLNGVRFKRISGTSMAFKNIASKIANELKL
Sequence of Phosphorylase b kinase gamma catalytic chain, skeletal muscle/heart isoform (Homo sapiens) (Q16816 whole entry, looked up, canonical isoform): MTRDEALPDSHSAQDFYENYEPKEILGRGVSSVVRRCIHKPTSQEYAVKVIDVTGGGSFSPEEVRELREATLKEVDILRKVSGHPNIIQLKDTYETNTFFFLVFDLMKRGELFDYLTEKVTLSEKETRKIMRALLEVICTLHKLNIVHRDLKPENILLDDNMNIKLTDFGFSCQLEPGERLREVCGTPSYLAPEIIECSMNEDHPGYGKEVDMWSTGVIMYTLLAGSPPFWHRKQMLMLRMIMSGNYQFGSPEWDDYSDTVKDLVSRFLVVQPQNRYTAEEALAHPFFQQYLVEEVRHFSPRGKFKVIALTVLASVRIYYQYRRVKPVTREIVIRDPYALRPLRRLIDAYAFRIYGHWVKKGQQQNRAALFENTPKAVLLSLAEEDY
Sequence of MAP kinase-interacting serine/threonine-protein kinase 1 (Homo sapiens) (Q9BUB5 whole entry, looked up): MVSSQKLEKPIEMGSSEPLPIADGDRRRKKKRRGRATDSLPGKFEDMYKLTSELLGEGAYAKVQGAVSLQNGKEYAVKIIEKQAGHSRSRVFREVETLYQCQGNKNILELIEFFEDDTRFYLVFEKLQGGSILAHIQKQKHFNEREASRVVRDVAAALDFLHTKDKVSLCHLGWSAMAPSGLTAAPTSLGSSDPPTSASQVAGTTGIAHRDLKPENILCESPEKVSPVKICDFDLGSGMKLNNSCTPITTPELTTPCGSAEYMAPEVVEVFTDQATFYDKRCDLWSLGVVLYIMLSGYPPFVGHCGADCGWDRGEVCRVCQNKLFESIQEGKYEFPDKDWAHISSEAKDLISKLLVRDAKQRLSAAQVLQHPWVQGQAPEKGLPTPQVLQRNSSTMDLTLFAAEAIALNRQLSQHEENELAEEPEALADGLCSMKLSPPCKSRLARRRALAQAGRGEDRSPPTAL
Sequence of MAP/microtubule affinity-regulating kinase 3 (Homo sapiens) (P27448 whole entry, looked up): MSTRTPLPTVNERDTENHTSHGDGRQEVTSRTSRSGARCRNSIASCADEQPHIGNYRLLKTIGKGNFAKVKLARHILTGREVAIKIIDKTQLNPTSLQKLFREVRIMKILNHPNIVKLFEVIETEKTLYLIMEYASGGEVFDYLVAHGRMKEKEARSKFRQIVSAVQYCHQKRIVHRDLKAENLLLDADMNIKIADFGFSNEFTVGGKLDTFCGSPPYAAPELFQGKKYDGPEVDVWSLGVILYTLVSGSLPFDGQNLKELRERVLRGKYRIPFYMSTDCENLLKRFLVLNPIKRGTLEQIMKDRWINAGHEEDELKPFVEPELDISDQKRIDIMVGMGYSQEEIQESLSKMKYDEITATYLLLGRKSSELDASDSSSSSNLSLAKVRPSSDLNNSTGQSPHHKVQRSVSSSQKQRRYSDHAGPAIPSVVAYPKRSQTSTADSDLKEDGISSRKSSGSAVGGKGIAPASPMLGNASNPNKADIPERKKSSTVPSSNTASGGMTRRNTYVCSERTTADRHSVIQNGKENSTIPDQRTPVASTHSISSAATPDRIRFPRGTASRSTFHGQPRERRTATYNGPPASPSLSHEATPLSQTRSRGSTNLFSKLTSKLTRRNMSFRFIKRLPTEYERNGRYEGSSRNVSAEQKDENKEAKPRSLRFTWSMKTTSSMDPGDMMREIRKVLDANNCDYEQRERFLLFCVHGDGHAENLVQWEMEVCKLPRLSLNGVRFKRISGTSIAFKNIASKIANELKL
Sequence of PAS domain-containing serine/threonine-protein kinase (Homo sapiens) (Q96RG2 whole entry, the tested form may be a part, canonical isoform): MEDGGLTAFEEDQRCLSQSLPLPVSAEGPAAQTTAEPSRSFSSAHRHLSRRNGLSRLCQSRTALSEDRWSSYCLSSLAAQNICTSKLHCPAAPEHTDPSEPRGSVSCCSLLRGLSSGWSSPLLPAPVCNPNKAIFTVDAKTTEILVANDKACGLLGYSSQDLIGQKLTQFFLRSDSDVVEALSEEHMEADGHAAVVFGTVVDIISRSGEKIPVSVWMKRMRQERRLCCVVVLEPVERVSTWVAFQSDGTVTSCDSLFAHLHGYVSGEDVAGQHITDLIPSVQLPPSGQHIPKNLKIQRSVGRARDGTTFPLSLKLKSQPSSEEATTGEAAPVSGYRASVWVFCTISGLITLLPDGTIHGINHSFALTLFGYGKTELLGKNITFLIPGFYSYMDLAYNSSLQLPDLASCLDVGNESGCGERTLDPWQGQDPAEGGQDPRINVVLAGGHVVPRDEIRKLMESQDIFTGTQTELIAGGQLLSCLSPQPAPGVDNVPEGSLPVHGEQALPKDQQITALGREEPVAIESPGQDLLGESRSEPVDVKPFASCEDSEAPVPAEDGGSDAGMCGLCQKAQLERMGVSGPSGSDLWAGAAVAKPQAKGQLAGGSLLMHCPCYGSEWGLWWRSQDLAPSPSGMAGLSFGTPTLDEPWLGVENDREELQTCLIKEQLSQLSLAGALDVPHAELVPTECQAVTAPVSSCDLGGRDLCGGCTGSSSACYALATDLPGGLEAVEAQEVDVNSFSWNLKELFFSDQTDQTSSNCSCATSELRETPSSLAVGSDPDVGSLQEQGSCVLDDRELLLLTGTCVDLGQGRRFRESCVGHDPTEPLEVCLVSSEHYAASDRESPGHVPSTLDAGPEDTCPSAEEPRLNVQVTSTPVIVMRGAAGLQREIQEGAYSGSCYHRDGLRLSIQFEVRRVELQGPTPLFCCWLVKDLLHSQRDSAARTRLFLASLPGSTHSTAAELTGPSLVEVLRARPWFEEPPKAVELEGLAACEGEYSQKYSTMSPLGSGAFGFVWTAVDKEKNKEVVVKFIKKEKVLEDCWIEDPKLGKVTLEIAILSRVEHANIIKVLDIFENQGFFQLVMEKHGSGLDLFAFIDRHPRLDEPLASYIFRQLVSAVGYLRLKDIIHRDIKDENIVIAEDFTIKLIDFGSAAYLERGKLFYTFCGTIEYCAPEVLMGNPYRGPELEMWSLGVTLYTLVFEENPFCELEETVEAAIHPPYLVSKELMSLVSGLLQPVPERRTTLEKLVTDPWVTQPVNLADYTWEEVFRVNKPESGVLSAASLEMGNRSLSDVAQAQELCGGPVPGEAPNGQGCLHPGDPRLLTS
Sequence of Serine/threonine-protein kinase pim-1 (Homo sapiens) (P11309 whole entry, looked up): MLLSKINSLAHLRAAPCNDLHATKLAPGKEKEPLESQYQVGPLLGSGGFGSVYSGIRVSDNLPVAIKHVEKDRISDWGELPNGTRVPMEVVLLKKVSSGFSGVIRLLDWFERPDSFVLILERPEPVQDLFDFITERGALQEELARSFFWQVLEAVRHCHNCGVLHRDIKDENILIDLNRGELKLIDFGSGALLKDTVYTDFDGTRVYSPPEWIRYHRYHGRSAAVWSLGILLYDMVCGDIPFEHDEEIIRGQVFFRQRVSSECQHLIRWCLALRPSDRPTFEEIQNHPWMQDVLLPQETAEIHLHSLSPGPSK
Sequence of Maternal embryonic leucine zipper kinase (Homo sapiens) (Q14680 whole entry, looked up): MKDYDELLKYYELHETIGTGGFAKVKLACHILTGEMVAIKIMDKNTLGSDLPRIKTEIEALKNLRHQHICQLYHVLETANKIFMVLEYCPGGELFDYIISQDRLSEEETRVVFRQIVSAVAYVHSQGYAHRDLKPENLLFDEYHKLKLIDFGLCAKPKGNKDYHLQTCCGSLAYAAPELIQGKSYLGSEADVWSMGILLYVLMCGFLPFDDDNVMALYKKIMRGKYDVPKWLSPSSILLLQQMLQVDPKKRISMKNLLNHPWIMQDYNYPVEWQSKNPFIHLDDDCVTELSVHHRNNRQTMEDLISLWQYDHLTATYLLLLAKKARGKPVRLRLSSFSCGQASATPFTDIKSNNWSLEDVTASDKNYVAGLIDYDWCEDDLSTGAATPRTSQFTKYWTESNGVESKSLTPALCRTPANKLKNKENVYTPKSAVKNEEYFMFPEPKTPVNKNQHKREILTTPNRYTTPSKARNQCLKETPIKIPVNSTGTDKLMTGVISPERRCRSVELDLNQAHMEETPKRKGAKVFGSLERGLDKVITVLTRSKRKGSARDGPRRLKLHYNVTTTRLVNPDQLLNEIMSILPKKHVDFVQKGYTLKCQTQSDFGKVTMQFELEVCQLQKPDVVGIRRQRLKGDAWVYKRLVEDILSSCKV

| Compound | inhibition [1] [%] | inhibition [2] [%] | inhibition [3] [%] | inhibition [4] [%] | inhibition [5] [%] | inhibition [6] [%] | inhibition [7] [%] | inhibition [8] [%] | inhibition [9] [%] | inhibition [10] [%] | inhibition [11] [%] | inhibition [12] [%] | inhibition [13] [%] | inhibition [14] [%] | inhibition [15] [%] | inhibition [16] [%] | inhibition [17] [%] | inhibition [18] [%] | inhibition [19] [%] | inhibition [20] [%] |
| --- | --- | --- | --- | --- | --- | --- | --- | --- | --- | --- | --- | --- | --- | --- | --- | --- | --- | --- | --- | --- |
| Cc1ccc2c(c1)/C(=N/Nc1ccc(S(N)(=O)=O)cc1)C(=O)N2 | 3.82 | 1.51 | 7.46 | -0.41 | 6.27 | 0.02 | 0.54 | -0.44 | 0 | -0.42 | 4.44 | 0.38 | 0.32 | 1.32 | 11 | 1.11 | 0.07 | 0.77 | 0.99 | 0.28 |
| COc1cccc(-n2nc(C)c3c(N/N=C(\C)c4ccncc4)ncnc32)c1 | 0.26 | -0.19 | -0.43 | -0.32 | 1.96 | 0.47 | 1.1 | -0.51 | 0.76 | -0.2 | 0.88 | 1.38 | 0.57 | 0.48 | 2.64 | 0.83 | 0.29 | -0.49 | 0.18 | -0.5 |
| Nc1ccc(C#Cc2cncnc2Nc2ccc(OCc3cccc(F)c3)c(Cl)c2)cc1 | 2.52 | 2.36 | 1.95 | 2.97 | 1.48 | 2.04 | 10.7 | 0.63 | 7.26 | -0.22 | 0.46 | 1.09 | 1.56 | 4.22 | 2.49 | 3.68 | 4.32 | 0.21 | 1.21 | 0.43 |
| COC(=O)Nc1nc2cc(Oc3ccc(NC(=O)Nc4cccc(Br)c4)cc3)ccc2[nH]1 | 1.7 | 0.25 | 1.17 | 2.93 | 4.7 | 4.77 | 8.85 | 1.96 | 4.55 | -0.39 | 0.27 | 0.17 | 1.67 | 3.04 | 4.55 | 3.62 | 2.45 | -0.51 | 0.21 | -0.42 |
| O=C1Nc2ccc(-c3cccnc3)cc2C1=Cc1cc(Br)c(O)c(Br)c1 | 6.43 | 1.85 | 3.53 | 3.77 | 10.4 | 2.71 | 12.7 | 6.02 | 36 | 1.17 | 5.11 | 0.91 | 1.32 | 3.37 | 9.21 | 4.01 | -0.09 | 6.4 | 37.6 | 8.09 |
| CC(C)c1ccc2c(c1)NC(=O)/C2=N/Nc1ccc(S(N)(=O)=O)cc1 | -2.09 | -0.86 | 0.13 | 0.88 | 0.52 | 1.43 | 2.29 | 0.22 | 2.57 | -1.41 | -0.8 | 1.25 | 0.24 | -0.83 | 1.14 | 0.03 | 0.32 | 0.27 | -0.22 | -0.21 |
| CCn1c(-c2nonc2N)nc2c(C#CC(C)(C)O)nc(OCCNC)cc21 | 11.6 | 2.05 | 7.52 | 17.5 | 81.1 | 1.63 | 3.44 | 0.5 | 1.12 | 1.74 | 10.6 | -1.05 | 0.6 | 1.42 | 4.25 | 3.52 | 4.33 | 1.82 | 4.29 | -0.54 |
| Cc1ccc(O)cc1Nc1ccnc2ccc(S(C)(=O)=O)cc12 | 4.85 | 2.23 | 1.71 | 4.23 | 9.23 | 3.85 | 12.2 | 1.97 | 9.18 | 2.65 | 1.93 | -0.05 | 4.61 | 6.2 | 10 | 5.57 | 7.16 | 0.95 | 1.4 | 0.23 |
| Cc1ccc2c(-c3ccnc(Nc4ccc5c(c4)OCCO5)n3)c(-c3ccc(C(F)(F)F)cc3)nn2n1 | 5.36 | 1.96 | 3.07 | -1.46 | 0.19 | 0.37 | -0.05 | 0.66 | 1.73 | -0.06 | 2.02 | 1.16 | 1.48 | 3.21 | 1.99 | 1.58 | 1.14 | -0.32 | 0.3 | 0.44 |
| O=C(Nc1ccc(Oc2ccc3[nH]c(NC(=O)c4ccco4)nc3c2)cc1)Nc1cc(C(F)(F)F)ccc1F | -0.23 | 0.1 | 2.11 | 0.54 | 8.57 | 3.42 | 28.4 | 2.04 | 37.3 | -0.8 | 0.83 | 0.28 | 0.06 | 0.41 | 8.29 | 0.46 | -0.56 | 0.14 | 1.19 | -3.36 |
| c1ccc(Cc2nc3ccc(Nc4ncnc5ccccc45)cc3[nH]2)cc1 | 3.72 | 0.9 | 2.17 | 0.16 | 7.57 | 2.13 | 5.06 | 1.25 | 5.19 | 0.28 | 2.19 | 0.03 | 0.27 | 2.35 | 4.75 | 3.39 | 4.89 | 0.17 | 0.7 | -0.72 |
| NC(=O)c1cccc(Nc2nccc(Nc3cccc(F)c3)n2)c1 | 2.35 | 0.72 | 3.28 | -2.04 | 2.88 | 1.05 | 3.91 | 0.26 | 8.7 | -1.24 | 3.47 | 1.27 | 0.17 | -0.51 | 3.35 | 1.29 | 0.54 | -0.04 | -0.4 | -0.05 |
| C[C@@H](Oc1cc(-n2cnc3ccc(OC[C@@H](O)CO)cc32)sc1C(N)=O)c1ccccc1Cl | 5.81 | 1.02 | 5.24 | -2.58 | 3.21 | -0.74 | 2.69 | 0.15 | 2.94 | -0.27 | 4.76 | 0.26 | 1.99 | 0.98 | 4.08 | -2.13 | -1.44 | 2.14 | 19.1 | -0.13 |
| NS(=O)(=O)c1ccc(Nc2cc(-c3cccc(O)c3)n[nH]2)cc1 | 32.5 | 3.4 | 9.85 | 4.37 | 7.45 | 3.01 | 7.14 | 0.45 | 5.79 | 1.86 | 6.24 | 0.14 | -1.99 | 3.73 | 12.8 | 6.63 | 6.34 | -0.06 | 1.3 | 0.62 |
